Screening data deposited in PubChem BioAssay by The Scripps Research Institute Molecular Screening Center.
DAX1 inh-1 = inhibitors of human orphan nuclear receptor DAX1 (NR0B1); HEK293 Gal4-DAX1 luciferase reporter, luminescence; 340,000 tested, 0.99% active; AID 504766; P51843; inhibition, % at 6.75 µM;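 active = inhibition above the mean over all tested compounds plus 3 SD, cut at about 4.2% in these data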;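 note: 0% = DAX1-transfected cells with DMSO and 100% = empty-vector control cells with DMSO; inhibition shows as a rise in luminescence from relieved DAX1 repression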
ssDAF-12 act = activates DAF-12 receptor from parasite S. stercoralis; AID 652126; activation, % at 6.8 µM; 370,000 tested, 1% active; HEK293 ssDAF-12/GRIP1 lit1-tk-luc reporter, luminescence; % of 3 µM dafachronic acid response;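 active = activation above the mean over all tested compounds plus 3 SD, cut at about 0.9% in these data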;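 note: 0% = DMSO-only wells and 100% = 3 µM delta7-dafachronic acid wells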
hcDAF-12 act = activates DAF-12 receptor from parasite H. contortus; 370,000 tested, 1.4% active; activation, % at 6.8 µM; HEK293 hcDAF-12 lit1-tk-luc reporter, luminescence; 0% DMSO, 100% Δ7-dafachronic acid;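 active = activation above the mean of all tested compounds plus 3 SD, cut at about 5.5% in these data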;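 note: 100% = response to 3 µM Δ7-dafachronic acid high control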
DAX1 inh-2 = inhibitors of DAX1 repression of SF-1 activated StAR promoter. HEK293T StAR-luciferase reporter, SF-1/DAX-1 repression relief. inhibition, % at 6.8 µM. 370,000 tested, 1.1% active;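 active = inhibition above the mean over all tested compounds plus 3 SD, cut at about 3.6% in these data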;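 note: 0% = DAX-1 cells with DMSO and 100% = cells lacking DAX-1 with DMSO; higher inhibition means more luminescence from relief of DAX-1 repression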
hgDAF12 agonist = hgDAF-12 agonism, primary luciferase screen. HEK293 GAL4-hgDAF12 UAS-luciferase reporter, agonist luminescence; normalized to butyrate control. activation, % at 6.8 µM. 370,000 tested, 1.8% active. AID 687014;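 active = activation above a cutoff set at the mean of all screened compounds plus 3 SD, cut at about 10% in these data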;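 note: 0% = DMSO wells and 100% = sodium butyrate wells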
hgDAF12 conf = hgDAF-12 agonism, confirmation assay; shares compounds with hgDAF12 agonist; HEK293 GAL4-hgDAF12 luciferase reporter, agonist mode; percent of butyrate response; activation, % at 6.8 µM; 3,300 tested, 80% active;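 active = mean activation over triplicate wells above the hit cutoff derived from the earlier primary screen, cut at about 11% in these data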;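 note: 0% = DMSO low control and 100% = 2 mM sodium butyrate high control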
LXR ag 2 = LXR-beta agonism as DAF-12 counter-screen; shares compounds with hgDAF12 agonist; HEK293 Gal4-LXR luciferase reporter, 24 h; activation, % at 6.8 µM; 3,300 tested, under 10 active;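 active = mean activation of the triplicate above a set limit carried over from the primary screen, none filed active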
Target sequence (P55055 whole entry, looked up, the tested form may be a part): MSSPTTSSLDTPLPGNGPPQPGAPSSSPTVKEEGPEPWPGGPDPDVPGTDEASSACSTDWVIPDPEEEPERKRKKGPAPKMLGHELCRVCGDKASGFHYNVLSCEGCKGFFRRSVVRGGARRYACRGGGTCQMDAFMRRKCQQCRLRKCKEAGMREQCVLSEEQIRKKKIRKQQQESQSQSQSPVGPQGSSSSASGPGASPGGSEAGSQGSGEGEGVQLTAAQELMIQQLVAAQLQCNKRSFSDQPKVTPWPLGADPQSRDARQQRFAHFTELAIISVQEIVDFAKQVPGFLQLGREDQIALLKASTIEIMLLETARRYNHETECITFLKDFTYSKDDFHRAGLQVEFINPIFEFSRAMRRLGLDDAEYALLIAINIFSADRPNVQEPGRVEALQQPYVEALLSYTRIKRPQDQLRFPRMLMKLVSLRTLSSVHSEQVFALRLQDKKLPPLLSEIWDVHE
* hit, by the source's call. Only some compounds are listed: those with a hit (about 4.1% of all), similar ones and a draw of the others.

How did Cc1cccc(NC(=S)NNC(=O)c2sccc2C)c1 do in these assays?
DAX1 inh-1: 3.2; ssDAF-12 act: -0.3; hcDAF-12 act: 2.8; DAX1 inh-2: 2.0; hgDAF12 agonist: 13.2*; hgDAF12 conf: 6.2; LXR ag 2: 0.2

What do the screens show for `CCOC(=O)CC[C@@H]1CC[C@]2(CCCN(C(=O)c3cccnc3)C2)O1`?
ssDAF-12 act: -1.2; hcDAF-12 act: -2.6; DAX1 inh-2: 1.2; hgDAF12 agonist: -1.2

What do the screens show for `Cc1cccc(NC(=O)Cc2coc3ccc4ccccc4c23)n1`?
DAX1 inh-1: -2.1; ssDAF-12 act: -1.7; hcDAF-12 act: -2.5; DAX1 inh-2: -1.0; hgDAF12 agonist: -6.0

What do the screens show for `Cc1nn(CC(=O)Nc2cccc(Cl)c2)c(=O)c2cc(-c3ccccc3)nn12`?
DAX1 inh-1: 1.1; ssDAF-12 act: -1.2; hcDAF-12 act: -0.1; DAX1 inh-2: -0.2; hgDAF12 agonist: 1.5

What do the screens show for `Cc1ccsc1/C=N/NC(=O)c1cccs1`?
DAX1 inh-1: 3.1; ssDAF-12 act: -0.8; hcDAF-12 act: 3.5; DAX1 inh-2: 1.5; hgDAF12 agonist: 15.2*; hgDAF12 conf: 9.6; LXR ag 2: 0.2

How did CC(C)(C)NC(=O)CSc1nnc(NC(=O)c2ccccc2Cl)s1 do in these assays?
DAX1 inh-1: 3.8; ssDAF-12 act: -1.4; hcDAF-12 act: -0.2; DAX1 inh-2: 0.6; hgDAF12 agonist: 4.5

Results for C=CCn1ccc(=O)nc1SC ?
DAX1 inh-1: -1.2; ssDAF-12 act: -0.6; hcDAF-12 act: 0.1; DAX1 inh-2: -0.5; hgDAF12 agonist: 2.1

Results for O=C(NCCN1CCC(Cc2ccccc2)CC1)C1CCCN(S(=O)(=O)c2ccc([N+](=O)[O-])cc2)C1 (configuration not stated) ?
ssDAF-12 act: -1.6; hcDAF-12 act: -2.6; DAX1 inh-2: -2.6; hgDAF12 agonist: -3.7

What do the screens show for `O=C(NCC1CCCO1)c1sc2ccccc2c1Cl` (configuration not stated)?
DAX1 inh-1: 2.5; ssDAF-12 act: -1.2; hcDAF-12 act: 2.6; DAX1 inh-2: 3.2; hgDAF12 agonist: 13.8*; hgDAF12 conf: 10.4; LXR ag 2: 0.5

What do the screens show for `O=C(NNC(=O)[C@H]1CC=CC[C@H]1C(=O)O)c1ccc(Cl)cc1Cl`?
DAX1 inh-1: -0.7; ssDAF-12 act: -0.1; hcDAF-12 act: -0.1; DAX1 inh-2: 0.4; hgDAF12 agonist: 0.9

How did Cc1c(/C=C/C(=O)c2ccccc2)cnn1C do in these assays?
DAX1 inh-1: 3.6; ssDAF-12 act: -0.9; hcDAF-12 act: 0.5; DAX1 inh-2: -0.1; hgDAF12 agonist: 5.2

What do the screens show for `CSc1ccc(COC(=O)CCS(=O)(=O)c2ccc(C)cc2)cc1`?
DAX1 inh-1: -0.7; ssDAF-12 act: -0.4; hcDAF-12 act: 0.2; DAX1 inh-2: -0.1; hgDAF12 agonist: 0.2

Results for CCOc1ccc(C(=O)Nc2ccc3[nH]ncc3c2)cc1 ?
DAX1 inh-1: -1.5; ssDAF-12 act: 0.5; hcDAF-12 act: 5.5; DAX1 inh-2: 2.0; hgDAF12 agonist: 15.8*; hgDAF12 conf: 14.9*; LXR ag 2: 0.8

How did O=C(NCC1CCCO1)c1cc(-c2ccccc2)on1 (configuration not stated) do in these assays?
DAX1 inh-1: 4.3*; ssDAF-12 act: 0.3; hcDAF-12 act: 6.5*; DAX1 inh-2: 2.2; hgDAF12 agonist: 42.0*; hgDAF12 conf: 48.4*; LXR ag 2: 0.6

What do the screens show for `Cc1ccc(NC(=O)/C=C/c2ccc3c(c2)OCO3)nc1`?
DAX1 inh-1: 0.8; ssDAF-12 act: -0.8; hcDAF-12 act: 4.8; DAX1 inh-2: 3.2; hgDAF12 agonist: 16.7*; hgDAF12 conf: 13.1*; LXR ag 2: 0.8

What do the screens show for `COc1ccc2oc(=O)c(C(=O)NC(C)c3ccccc3)cc2c1` (configuration not stated)?
DAX1 inh-1: -0.8; ssDAF-12 act: -1.3; hcDAF-12 act: -3.4; DAX1 inh-2: -0.5; hgDAF12 agonist: -1.2

Results for CCC(C)c1ccccc1NC(=O)C(C)OC(=O)c1ccco1 (configuration not stated) ?
DAX1 inh-1: 0.1; ssDAF-12 act: -1.4; hcDAF-12 act: -0.9; DAX1 inh-2: -0.9; hgDAF12 agonist: 0.6
